# Test results from the supplement of paper PMC6555819.
# What was measured:
# Experiment in all cases: PBM binding z-score (relative to random genomic background probes); higher = stronger binding; sequences stand for … in GC…GCGATTGACAGCGTAGAATGAAGG
# [1] = tested on: FXR:RXRa (NR concentration 270 nM, RXRa partner concentration 90 nM)
# Summary of the method: (§1)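 Random background probes are the reference for binding z-scores. These scores derive from regression-normalized fluorescence on custom Agilent 4×180K protein-binding microarrays incubated 1 h with ligand-free nuclear receptor dimers. Binding was detected with antibodies against each partner (one per run).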
# [2] = tested on: LXRa:RXRa (NR concentration 270 nM, RXRa partner concentration 90 nM)
# Summary of the method: as §1
# [3] = tested on: LXRa homodimer (NR concentration 270 nM)
# Summary of the method: as §1
# [4] = tested on: LXRb:RXRa (NR concentration 270 nM, RXRa partner concentration 90 nM)
# Summary of the method: as §1
# [5] = tested on: LXRb homodimer (NR concentration 270 nM)
# Summary of the method: as §1
# [6] = tested on: PPARa:RXRa (NR concentration 270 nM, RXRa partner concentration 90 nM)
# Summary of the method: as §1
# [7] = tested on: PPARg:RXRa (NR concentration 180 nM, RXRa partner concentration 90 nM)
# Summary of the method: as §1
# [8] = tested on: PPARg:RXRa 270nM:90nM, anti-RXR (NR concentration 270 nM, RXRa partner concentration 90 nM)
# Summary of the method: as §1
# [9] = tested on: PPARg:RXRa 30nM:10nM, anti-RXR (NR concentration 30 nM, RXRa partner concentration 10 nM)
# Summary of the method: as §1
# [10] = tested on: PPARg:RXRa 90nM:30nM, anti-RXR (NR concentration 90 nM, RXRa partner concentration 30 nM)
# Summary of the method: as §1
# [11] = tested on: PPARg:RXRa DBDmut IVT, anti-RXR (DBD mutation: RXRa K156A/R161A, NR concentration 270 nM, RXRa partner concentration 90 nM)
# Summary of the method: as §1
# [12] = tested on: PPARg:RXRa IVT, anti-PPARg (NR concentration 270 nM, RXRa partner concentration 90 nM)
# Summary of the method: as §1
# [13] = tested on: PPARg DBDmut:RXRa IVT, anti-PPARg (DBD mutation: PPARg1 K132A/R137A, NR concentration 270 nM, RXRa partner concentration 90 nM)
# Summary of the method: as §1
# [14] = tested on: PPARg DBDmut IVT, anti-PPARg (DBD mutation: PPARg1 K132A/R137A, NR concentration 270 nM)
# Summary of the method: as §1
# [15] = tested on: PPARg homodimer (NR concentration 180 nM)
# Summary of the method: as §1
# [16] = tested on: PXR:RXRa (NR concentration 270 nM, RXRa partner concentration 90 nM)
# Summary of the method: as §1
# [17] = tested on: PXR homodimer (NR concentration 270 nM)
# Summary of the method: as §1
# [18] = tested on: RARa:RXR (NR concentration 270 nM, RXRa partner concentration 90 nM)
# Summary of the method: as §1
# [19] = tested on: RARa homodimer (NR concentration 270 nM)
# Summary of the method: as §1
# [20] = tested on: RARb:RXRa (NR concentration 270 nM, RXRa partner concentration 90 nM)
# Summary of the method: as §1
Sequence,PBM binding z-score [1],PBM binding z-score [2],PBM binding z-score [3],PBM binding z-score [4],PBM binding z-score [5],PBM binding z-score [6],PBM binding z-score [7],PBM binding z-score [8],PBM binding z-score [9],PBM binding z-score [10],PBM binding z-score [11],PBM binding z-score [12],PBM binding z-score [13],PBM binding z-score [14],PBM binding z-score [15],PBM binding z-score [16],PBM binding z-score [17],PBM binding z-score [18],PBM binding z-score [19],PBM binding z-score [20]
CGTCAAAGTTCAAGGTAACGTCACAGAAAGCAGC,6.25,5.64,2.77,3.46,1.24,4.71,4.58,5.27,2.34,4.03,0.574,2.31,1.5,0.322,2.9,4.33,2.43,3.98,1.32,5.18
CCTGGGAGGACAGAAGGTCAGAGCTGTCCGCTTT,1.53,1.86,0.303,1.01,-0.655,2,-0.0173,1.11,-0.659,0.29,-0.504,0.212,-1.2,-1.6,1.81,1.65,-0.162,2.16,0.121,3.35
CAAACTAGGTCTAAGGTCAAAGTCGAGCCAACCA,5.18,4.6,2.94,4.32,1.16,6.52,10.5,9.19,9.22,10.2,3.97,5.92,1.31,0.848,2.46,4.42,1.59,4.7,1.21,4.14
GCTGCTAGGTCAGGTTGGTCAGCTAGCGGGTACG,1.15,0.736,-0.0466,0.193,-0.466,1.36,-0.0149,0.792,-0.603,0.329,2.9,1.88,-0.638,-1.03,0.481,0.0467,-1.01,0.604,-0.467,3.38
CAAACTAGGGCACCGGAAGGTCAAAGTCCGCATG,3.3,3.78,2.88,3.1,-0.115,4.89,6.22,6.02,2.51,5.06,7.77,7.55,1.16,0.324,1.96,4.06,0.773,4.68,0.355,4.01
GCTAGCTGGCCATTTGGGTCACTCAATGACGGGC,-0.265,-0.387,-0.995,-0.164,-1.15,0.689,0.205,-0.0931,-1,-0.612,0.293,1.17,-0.756,-0.983,-0.342,-0.0667,-0.751,0.365,-1.31,0.859
CAGACTGGGGCAAGGTTACCATAACGCACAGCCA,0.535,1.05,-0.312,1.07,-0.19,2.41,3.76,4.25,1.96,3.63,4.18,4.53,1.14,0.637,0.947,0.474,-0.134,0.82,0.141,1.8
